Rows were chosen to be rich in hits. Some 1.1% of all compounds tested hit in one or more screens of this group.
NCOA2 inhibitor = inhibits human steroid receptor coactivator 2; Q15596; HEK293 GAL4-SRC2 luciferase reporter, luminescence; inhibition, % at 9 µM; hit rate 0.17% among 370,000; AID 651957;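 active = inhibition above the mean inhibition of all tested compounds plus 3 SD, set per campaign, cut at about 52% in these data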;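 note: 0% = DMSO treated cells and 100% = cells given Gossypol at 36 µM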
NR5A2 inv ag = inverse agonists of human LRH-1 (NR5A2); O00482; HEK293T StAR-luciferase reporter, LRH-1 transfected, 24 h; inhibition, % at 3.6 µM; hit rate 0.13% among 360,000; AID 602396;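 active = inhibition above the mean inhibition of all tested compounds plus 3 SD, cut at about 73% in these data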;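 note: 0% = DMSO wells and 100% = reporter-only cells lacking LRH-1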
Target sequence (O00482 whole entry, looked up): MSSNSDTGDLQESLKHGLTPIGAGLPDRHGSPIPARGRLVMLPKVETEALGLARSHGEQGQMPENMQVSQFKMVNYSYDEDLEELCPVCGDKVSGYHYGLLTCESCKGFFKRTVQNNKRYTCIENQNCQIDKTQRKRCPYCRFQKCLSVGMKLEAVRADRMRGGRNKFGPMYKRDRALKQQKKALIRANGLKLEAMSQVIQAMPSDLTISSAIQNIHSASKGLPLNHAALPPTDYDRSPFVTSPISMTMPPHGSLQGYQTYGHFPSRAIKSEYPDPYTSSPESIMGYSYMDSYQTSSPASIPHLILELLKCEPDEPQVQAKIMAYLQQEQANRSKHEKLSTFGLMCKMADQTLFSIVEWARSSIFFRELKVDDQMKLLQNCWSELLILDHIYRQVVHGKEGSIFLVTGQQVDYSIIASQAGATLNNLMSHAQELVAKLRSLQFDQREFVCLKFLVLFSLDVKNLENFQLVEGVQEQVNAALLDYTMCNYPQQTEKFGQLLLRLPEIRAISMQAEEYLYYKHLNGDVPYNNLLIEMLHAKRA
NCOA1 inh = human NCOA1 inhibition; Q15788; HEK293 GAL4-SRC1 luciferase reporter, luminescence; inhibition, % at 3.6 µM; hit rate 0.12% among 360,000;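 active = inhibition above the campaign mean plus 3 SD, with each screening campaign given its own cutoff, cut at about 60% in these data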;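 note: 0% = DMSO treated cells and 100% = gossypol at 36 µM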
COUP-TFII inh = blocks human COUP-TFII nuclear receptor. P24468. hit rate 0.7% among 370,000. AID 686940. inhibition, % at 8.6 µM. HEK293T NGFI-A luciferase reporter, luminescence;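 active = inhibition above a per-plate cutoff, mean inhibition of test wells between control levels plus 3 SD, cut at about 38% in these data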;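 note: cells cotransfected with COUP-TFII expression vector driving the NGFI-A reporter; 0% = median of COUP-TF2 test wells and 100% = reporter-only cells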
GalR3 antagonist = blocks the human galanin receptor 3. HEK293 GalR3-CNG cAMP membrane potential fluorescence; galR3 body fused to GalR1 C-terminus. inhibition, % at 3 µM. O60755. hit rate 0.44% among 360,000;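 active = inhibition above the screen-wide average plus 3 SD, cut at about 13% in these data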;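 note: forskolin and galanin both at EC90 stimulate the cells; cAMP rise reported by CNG channel membrane potential dye signal; 0% = forskolin plus galanin with DMSO and 100% = forskolin alone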
SRC3 inh = inhibits human SRC3 coactivator. Q9Y6Q9. HEK293 GAL4-SRC3 luciferase reporter, luminescence. inhibition, % at 3.6 µM. hit rate 0.17% among 360,000. AID 588352;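 active = inhibition above a per-campaign cutoff, the mean of all compounds plus 3 SD, cut at about 60% in these data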;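 note: 0% = DMSO-treated cells and 100% = gossypol-treated cells at 36 µM; higher means less SRC3-driven luciferase light from the GAL4 reporter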
Gal4-VP16 ctr = inhibits VP16 reporter, flagging COUP-TFII antagonist hits. shares compounds with COUP-TFII inh. HEK293 Gal4-VP16 luciferase reporter, luminescence. inhibition, % at 8.5 µM. hit rate 25% among 2,500; in the data active = inhibition above about 13%
NR2F2 inh conf = confirmation of human COUP-TFII (NR2F2) inhibitors; shares compounds with COUP-TFII inh; HEK293 NGFI-A luciferase reporter, luminescence; inhibition, % at 8.5 µM; hit rate 45% among 2,500; AID 687008;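 active = mean inhibition over three repeats above a set limit taken from the earlier primary screen, cut at about 38% in these data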;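 note: 100% = cells given the luciferase reporter alone without the COUP-TF2 vector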
Numbers without * were called inactive; . = not tested or not shown.

SMILES	NCOA2 inhibitor	NR5A2 inv ag	NCOA1 inh	COUP-TFII inh	GalR3 antagonist	SRC3 inh	Gal4-VP16 ctr	NR2F2 inh conf
Cc1ccc(S(=O)(=O)N2CCN(C(=O)c3cc4c(C)nn(-c5ccccc5C)c4s3)CC2)cc1	34	0	-5	46*	-7	-16	10	30
Cc1ccc(NC(=O)C2CCN(S(=O)(=O)c3ccc4c(c3)CC(C)N4C(=O)C3CCC3)CC2)nc1 (stereo not drawn)	-20	18	23	45*	0	-5	-1	27
Cc1nn(CCC(=O)NNC(=O)Nc2ccc(F)cc2)c(C)c1[N+](=O)[O-]	2	.	.	-11	.	.	.	.
CCOC(=O)CCC(=O)N(CCN(C(=O)CCC(=O)OCC)c1ccccc1)c1ccccc1	-22	0	-12	-1	-1	27	.	.
Cc1ccc(CNC(=O)O[C@H]2CC[C@@]34CCCN3C(=O)CCC[C@H]4C2)cc1	.	.	.	-19	.	.	.	.
Cc1ccc([N+](=O)[O-])cc1S(=O)(=O)N1CCC(C)CC1	11	6	-25	-12	-3	14	.	.
Cc1ccc(NC(=O)c2ccc(-n3cncn3)c([N+](=O)[O-])c2)cc1F	27	-26	-36	12	-1	22	.	.
O=[N+]([O-])c1ccc(C[n+]2cccc3c4ccccc4ccc32)cc1	9	33	28	58*	0	29	-1	30
COCc1ccc(C(=O)N2CCC(CCC(=O)Nc3cccc(C)c3)CC2)s1	41	11	15	40*	-4	5	30*	14
CNC(=O)c1nnsc1S(=O)(=O)c1ccc(Cl)cc1	41	-20	-13	7	-2	16	.	.
O=C(NCc1cccc(Cl)c1)c1cccc2c(-c3cccnc3)coc12	13	-1	3	42*	-4	-8	-2	4
O=C(Nc1ccc(Br)cc1)OC1CC2CC1[C@H]1CCCCN1[C@H]2Cc1ccccc1 (stereo partly drawn)	15	.	.	0	.	.	.	.
COc1ccc(C(=O)N2CCN(C3CCC(c4ccccc4)CC3)CC2)cc1OC (stereo not drawn)	22	-1	-3	41*	11	-10	10	18
NC1=C(Cl)C(=O)c2ccc(S(N)(=O)=O)cc2C1=O	80*	95*	90*	85*	-5	90*	92*	97*
CN(C)c1ccc(/C=C/c2nc3ccccc3s2)cc1	54*	41	56	69*	-5	64*	52*	82*
CCN(CC)S(=O)(=O)c1cc(NC(=O)C(=O)c2c(-c3ccccc3)cc3ccccn23)ccc1C	8	5	1	39*	-5	-2	12	18
O=C(O)CSCC(=O)Nc1ccc(C2CCCCC2)cc1	91*	80*	76*	90*	-6	74*	83*	77*
CCC1CCCCN1S(=O)(=O)c1ccc(NC(=O)c2ccncc2)cc1 (stereo not drawn)	39	33	20	61*	-1	12	7	57*
CC(=O)c1cccc(NC(=O)C2Cc3c(-c4cccc(C(N)=O)c4)ccnc3O2)c1 (stereo not drawn)	-14	21	1	6	-5	3	.	.
CC(=O)N1c2ccc(S(=O)(=O)N3CCC(C(=O)N4CCN(c5ccc(Cl)cc5)CC4)CC3)cc2CC1C (stereo not drawn)	30	3	-5	44*	-8	9	-1	18
Cc1cc(C)c(C)c(S(=O)(=O)NCc2ccncc2)c1C	-3	26	4	38*	-11	10	6	30
Cc1ccc(Cl)cc1N1CCN(C(=O)CN(C2CCCCC2)S(C)(=O)=O)CC1	9	12	-4	40*	-8	-9	3	13
COc1cccc(NC(=S)N(Cc2cccc(Br)c2)CC2CCC(C(=O)O)CC2)c1 (stereo not drawn)	-1	-6	-10	39*	-7	2	-5	7
CCCCCCC(=O)N(O)C1CC(=O)N(c2ccc(Cl)cc2)C1=O (stereo not drawn)	31	7	12	52*	-1	10	-7	39*
O=C(Cn1cnc2ccccc21)NCc1ccccc1	-11	-11	-24	10	-2	-20	.	.
SMILES	NCOA2 inhibitor	NR5A2 inv ag	NCOA1 inh	COUP-TFII inh	GalR3 antagonist	SRC3 inh	Gal4-VP16 ctr	NR2F2 inh conf
Cc1cc2c(NCc3ccccc3)ncnc2s1	29	26	30	49*	-4	24	-4	26
COc1ccc(N(CC(=O)NC2CCCCC2)C(=O)CCC(=O)Nc2nc(C)cs2)cc1OC	8	-3	0	7	-2	-2	.	.
O=C(CN1C(=O)S/C(=C\c2ccccc2)C1=O)Nc1cc([N+](=O)[O-])ccc1O	0	13	7	3	-9	-3	.	.
Cc1sc(-c2ccccn2)nc1OC(=O)c1ccc(Cl)c(Cl)c1	6	-21	-6	0	-2	3	.	.
CN1/C(=C\P(=O)(N(C)C)N(C)C)C(C)(C)c2ccccc21	5	26	4	46*	-5	12	-6	0
CN(CC(=O)Nc1ccccc1Cl)C(=O)c1cccc(S(=O)(=O)N2CCN(c3ccccc3)CC2)c1	-5	10	2	43*	-8	10	6	19
O=c1c2ccccc2nc(N/N=C/c2ccc(O)cc2)n1O	-34	-55	-39	-4	0	-57	.	.
CCOc1cc(CCNC(=O)c2cc3sccc3n2CC)ccc1OC	25	.	.	10	.	.	.	.
COc1ccc(OC)c(S(=O)(=O)N2CCCCC2C(=O)N2CCN(CCO)CC2)c1 (stereo not drawn)	-25	.	.	-6	.	.	.	.
CCOC(=O)c1c(C)[nH]c(C(=O)OCC(=O)Nc2sccc2C(N)=O)c1C	21	-1	62*	52*	-2	31	-35	45*
CCOc1cc(/C=C2\CN(C)C/C(=C\c3ccc(O)c(OCC)c3)C2=O)ccc1O	21	25	33	78*	-7	54	57*	82*
COc1ccccc1CCNC(=O)C(C)n1nc(C)c2c(C)n(-c3ccccc3)nc2c1=O (stereo not drawn)	-12	17	-10	2	-11	1	.	.
Cc1ccc(/C=C/c2ccc(N(C)C)cc2)[n+](C)c1	-15	59	42	65*	-8	49	-6	55*
Nc1ccc(-c2nc3c(Cl)cc(N)cc3[nH]2)cc1	53*	17	38	48*	1	38	57*	36
C=CCC1(CC=C)CCCN1C(=O)c1cc(COc2ccc(F)c(F)c2)on1	8	14	2	4	-11	20	.	.
O=C(N/N=C\c1c(O)ccc2ccccc12)c1ccc(O)cc1	5	7	20	11	-4	20	.	.

Screens as filed in PubChem.
